E coli growth-1 – reduces bacterial viability in AddAB counter-screen; E. coli V3065 growth, OD600 absorbance, 18 h; inhibition, % at 11.9 µM; 0.27% of 330,000 active;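 active = inhibition above the campaign's mean inhibition across all tested compounds plus 3 SD, cut at about 9.9% in these data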;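 also: uninfected addAB+ strain grown without phage in ampicillin broth; 0% = DMSO wells and 100% = ciprofloxacin 0.95 µg/ml wells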
E coli growth-2 – inhibitors of Escherichia coli growth; OD600 absorbance (test concentration not listed); 0.21% of 330,000 active; OD600, 23 h; active compounds read low;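 active = OD600 absorbance below the run mean of sample wells minus 3.6 SD, in any replicate, cut at about 0.56 in these data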
phage Ecoli inh – E. coli growth loss with phage present; growth absorbance; inhibition, % at 11.9 µM; 0.26% of 360,000 active; in the data active = inhibition above about 11%
AddAB inh – less growth of phage-infected E. coli with AddAB | E. coli expressing H. pylori AddAB, absorbance growth | 0.29% of 330,000 active | inhibition, % at 11.9 µM; in the data active = inhibition above about 12%;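 also: 0% = vehicle wells of infected cells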
Tat export inh – E. coli Tat transport inhibition | 0.036% of 340,000 active | E. coli MC4100 TorA-mCherry Tat export, fluorescence | inhibition, % at 10 µM;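 active = mean replicate inhibition at least 50% and at least half of replicates individually reaching 50%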;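 also: exported cargo escapes ClpAP degradation while cytoplasmic cargo is degraded and loses fluorescence; 0% = median of neutral control wells and 100% = median of NaSCN control wells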
AddAB conf – confirmation screen: growth loss of phage-infected E. coli expressing H. pylori AddAB. shares compounds with AddAB inh. E. coli V3065 expressing H. pylori AddAB, T4 phage, OD; T4 phage with gene 2 nonsense mutations. inhibition, % at 11.9 µM. 64% of 880 active. AID 488942;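 active = mean inhibition above a set limit taken from the earlier primary screen, cut at about 13% in these data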;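 also: higher means less bacterial growth since AddAB block lets phage replicate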
RecBCD counter – counter-screen: growth loss of RecBCD+ E. coli with mutant T4 phage; shares compounds with AddAB inh; E. coli V66 + mutant T4 phage, OD growth; inhibition, % at 11.9 µM; 73% of 880 active;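 active = mean inhibition above the mean of solvent-only control wells plus 3 SD, cut at about 4% in these data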;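 also: optical density read after an 18 h incubation at 37 °C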
Bact viability – reduces bacterial viability, AddAB inhibitor counter-screen | shares compounds with AddAB inh | absorbance (AddAB counterscreen) | inhibition, % at 11.9 µM | 35% of 880 active | AID 488956; in the data active = inhibition above about 25%
RecBCD conf – confirmation: growth loss of phage-infected RecBCD+ E. coli (RecBCD inhibitor screen); shares compounds with phage Ecoli inh; E. coli V66 + T4 2- phage, growth OD; inhibition, % at 11.9 µM; 45% of 890 active; AID 651982;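 active = mean inhibition over triplicates exceeding the hit threshold derived in the original primary screen, cut at about 11% in these data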
Ecoli viability – counter-screen for RecBCD inhibitors: inhibitors of bacterial viability; shares compounds with phage Ecoli inh; E. coli viability, absorbance (OD) growth; inhibition, % at 11.9 µM; 29% of 890 active; AID 651983; in the data active = inhibition above about 20%;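 also: E. coli strain V66 grown with compound alone and no phage infection; 0% = bacteria with DMSO vehicle only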
AddAB counter – growth loss of phage-infected AddAB E. coli, RecBCD counter-screen | AID 651984 | E. coli expressing H. pylori AddAB + T4 phage, OD growth; gene 2 mutant T4, recBCD-deleted host | 45% of 890 active | shares compounds with phage Ecoli inh | inhibition, % at 11.9 µM;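 active = mean inhibition above the solvent-only control wells' mean plus 3 SD, cut at about 22% in these data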;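 also: higher means less bacterial growth from phage killing when AddAB is blocked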
Active calls of the source: *; · = not tested or not shown. This is a sample that favours compounds with a hit; in the whole collection about 0.5% have one here.

SMILES | E coli growth-1 | E coli growth-2 | phage Ecoli inh | AddAB inh | Tat export inh | AddAB conf | RecBCD counter | Bact viability | RecBCD conf | Ecoli viability | AddAB counter
N=C(N)SCc1ccc(Cl)cc1Cl | 68.4* | 0.117* | 71.9* | 81.6* | -5.7 | 86.0* | 66.2* | 89.0* | 68.2* | 69.3* | 90.4*
CCN(CC)c1ccc(/C=N/NC(=O)c2nnn(-c3nonc3N)c2C(C)C)c(O)c1 | 19.7* | · | 11.1* | 26.9* | -32.4 | 11.3 | 15.7* | 6.9 | 6.5 | 9.3 | 8.5
O=C(O)CC1S/C(=N/N=C/c2ccccn2)NC1=O (stereo unspecified) | 18.8* | · | 21.8* | 21.8* | -7.1 | 17.1* | 18.3* | 14.6 | 10.0 | 13.2 | 12.4
COc1ccc(/C=N/N2CCOCC2)cc1O | -1.6 | · | 0.8 | 0.5 | 1.6 | · | · | · | · | · | ·
CCCCC(=O)NC(c1ccc(OC)cc1)c1ccc2cccnc2c1O (stereo unspecified) | · | · | 10.1 | · | · | · | · | · | · | · | ·
COc1ccc2nc(NC(=O)CCNC(=O)c3ccco3)sc2c1 | 14.1* | 0.584 | 11.9* | 15.7* | -9.4 | 13.5* | 11.6* | 14.1 | 8.4 | 12.0 | 11.3
CC1CN(C(C)CO)C(=O)c2cc(N(C)C)ccc2OC1CN(C)S(C)(=O)=O (stereo unspecified) | · | 0.695 | · | · | · | · | · | · | · | · | ·
CC(=NNC(=O)c1cc(Br)ccc1O)C(=NO)C(=O)Nc1ccccc1 | · | 0.632 | · | · | · | · | · | · | · | · | ·
O=c1cnnc(N/N=C/c2ccccn2)[nH]1 | 40.6* | · | 41.6* | 53.3* | -23.0 | 38.4* | 44.4* | 33.9* | 36.9* | 46.6* | 47.4*
Cc1cc(C(=O)NNC(=O)CCCOc2ccccc2)c(C)o1 | -0.7 | 0.621 | -0.5 | -1.0 | -5.7 | · | · | · | · | · | ·
Cc1cccc(NC(=O)NNC(=O)c2cc3ccccc3cc2O)c1C | 12.3* | · | 12.1* | 13.1* | -4.1 | 11.1 | 12.4* | 12.8 | 5.1 | 5.9 | 5.4
O=C1c2ccccc2C(=O)c2[nH]c(=O)[nH]c21 | 10.3* | 0.408* | 16.4* | 15.2* | -22.4 | 17.2* | 17.2* | -6.9 | 15.0* | 14.0 | 29.4*
CCN1CC2C3C(=O)N(Cc4ccccc4)C(=O)C3[C@](Cc3ccccc3)(C1=O)N2C(=O)c1ccc(C(C)(C)C)cc1 (stereo partly specified) | · | 0.682 | · | · | · | · | · | · | · | · | ·
COCCNc1nnc(Cc2ccc(OC)c(OC)c2)c(=O)[nH]1 | -0.4 | 0.629 | -0.2 | -1.7 | 2.8 | · | · | · | · | · | ·
Cc1ccnc(NC(=O)c2ccc([N+](=O)[O-])o2)c1 | 33.2* | 0.559 | 13.0* | 27.1* | -10.1 | 99.2* | 9.8* | 30.4* | 7.9 | 9.7 | 74.8*
CCOc1ccc(N(CC(=O)Nc2ccc(F)c(F)c2)S(=O)(=O)c2c(C)noc2C)cc1 | 1.3 | 0.671 | 3.0 | 5.4 | 1.0 | · | · | · | · | · | ·
O=C(Cc1ccc2c(c1)OCO2)NN=Cc1ccc([N+](=O)[O-])o1 | 9.9* | 0.543 | 12.7* | 27.2* | -3.1 | 98.7* | 8.4* | 22.9 | 6.5 | 6.3 | 37.0*
CCOc1ccc(CC(O)=C2C(=O)CC(C)(C)CC2=NCC(=O)O)cc1OCC | · | 0.686 | · | · | · | · | · | · | · | · | ·
O=[N+]([O-])c1ccccc1Nc1c2ccccc2nc2ccccc12 | 0.9 | 0.664 | 0.9 | 4.0 | 1.7 | · | · | · | · | · | ·
CC(=NOCC(=O)Nc1ccc(C)cc1C)c1cccs1 | · | 0.771 | · | · | · | · | · | · | · | · | ·
CNS(=O)(=O)c1cccc(C(=O)OCC(=O)Nc2ccc(Cl)cc2F)c1 | 0.8 | 0.69 | 1.8 | 1.4 | 3.3 | · | · | · | · | · | ·
Cc1ccc2c(c1)n([O-])c1c([n+]2=O)CCCC1 | 1.1 | 0.688 | -0.9 | 0.8 | -3.6 | · | · | · | · | · | ·
O=C(NNC(=O)c1ccccc1O)c1cc2ccccc2o1 | 12.9* | 0.545 | 11.0* | 19.7* | 2.7 | 10.0 | 11.2* | 8.3 | 7.7 | 10.4 | 3.7
C=CCSc1nsc(NC(=O)Nc2ccc(F)cc2)n1 | 15.9* | · | 15.4* | 19.6* | -12.9 | 18.5* | 21.8* | 21.4 | 7.8 | 9.6 | 22.4*
O=c1c2cc(Br)ccc2nc(-c2cccc(C(F)(F)F)c2)n1O | 16.5* | 0.707 | 16.6* | 16.0* | -13.1 | 7.9 | 15.7* | 4.5 | 7.7 | 10.6 | 17.1
SMILES | E coli growth-1 | E coli growth-2 | phage Ecoli inh | AddAB inh | Tat export inh | AddAB conf | RecBCD counter | Bact viability | RecBCD conf | Ecoli viability | AddAB counter
O=C(NCc1nc2ccccc2[nH]1)C1=CC(C2CC2)CC(OCCCCO)O1 (stereo unspecified) | · | 0.685 | · | · | · | · | · | · | · | · | ·
CCn1cc(C(=O)N[C@H](C(=O)O)C(C)C)c(=O)c2cc3c(cc21)OCO3 | 55.1* | 0.0685* | 11.5* | 58.6* | 0.7 | 101.3* | 10.0* | 78.4* | 4.7 | 4.0 | 51.5*
CCN1CCN(C(c2ccc(C(F)(F)F)cc2)c2ccc3cccnc3c2O)CC1 (stereo unspecified) | 38.2* | 0.617 | 20.9* | 26.4* | -5.1 | 9.7 | 11.6* | 5.3 | 5.2 | 7.3 | 10.3
CON=C(N)c1ccc([N+](=O)[O-])cc1 | · | 0.709 | · | · | · | · | · | · | · | · | ·
N#CCCn1cc(C=N/N=C2\NC(=O)C(CC(=O)O)S2)c(-c2ccc(F)cc2)n1 (stereo unspecified) | · | 0.693 | · | · | · | · | · | · | · | · | ·
CN(Cc1ccccc1C#N)S(=O)(=O)c1cccs1 | 2.5 | 0.7 | 4.7 | 3.5 | 7.2 | · | · | · | · | · | ·
CC1CCN(c2ccccc2NC(=O)c2ccc([N+](=O)[O-])o2)CC1 | -3.0 | 0.696 | 0.1 | 3.1 | -2.3 | · | · | · | · | · | ·
O=c1c2ccccc2nc(N/N=C/c2c(O)ccc3ccccc23)n1O | 23.7* | · | 20.9* | 19.1* | 4.0 | 24.2* | 20.5* | 16.6 | 12.4* | 16.0 | 16.9
Nc1c(Cl)ncnc1N/N=C/c1cccnc1 | -0.3 | · | 2.8 | 0.0 | 6.2 | · | · | · | · | · | ·
O=C(CSc1nc2ccccc2s1)Nc1ccc(N2CCOCC2)c(Cl)c1 | 12.2* | 0.656 | 15.6* | 21.4* | -23.4 | 18.9* | 11.7* | 15.9 | 10.8 | 13.0 | 24.4*

Bioassay records (PubChem)
